Measurements as given in the supplement of paper PMC13380429.
A number with no mark means an inactive call.

System: Vero E6 infected with SARS-CoV-2
Assay: inhibition of SARS-CoV-2 cytopathic effect; higher = more antiviral protection, active = above 15
Details: 48 h

Row | SMILES | inhibition of SARS-CoV-2 cytopathic effect (1 nM) [%] | inhibition of SARS-CoV-2 cytopathic effect (8.33 nM) [%] | inhibition of SARS-CoV-2 cytopathic effect (100 nM) [%] | inhibition of SARS-CoV-2 cytopathic effect (833.33 nM) [%] | inhibition of SARS-CoV-2 cytopathic effect (10000 nM)
1 | CCN1CCN(c2cc3c(cc2F)c(=O)c(C(=O)O)cn3C2CC2)CC1 [enrofloxacin] | 2.85 | 4.7 | 2.54 | 2.88 | 5.39%
2 | CC(C)NC(=O)c1ccc(C#Cc2ccncc2)cn1 | -1 | 1.41 | 2.79 | 1.58 | 13.2%
3 | CCOC(=O)C1=C(C)NC(C)=C(C(=O)OCC)C1c1ccccc1/C=C/C(=O)OC(C)(C)C [lacidipine] | 2.1 | -0.72 | 0.07 | 3.01 | 3.85%
4 | O=[N+]([O-])C(Br)(CO)CO [bronopol] | -0.93 | -3.53 | 0.32 | 0.51 | -1.05%
5 | NC(=O)c1nc(Nc2ccccc2)sc1NC(=O)C1CCCCC1 | 1.69 | 3.22 | -0.11 | -8.95 | -4.1%
6 | N#Cc1c(-c2ccccc2)cc(-c2cc(Br)ccc2O)[nH]c1=O | 0.98 | 2.69 | 3 | 2.87 | 3.55%
7 | CC(C)(C)C(=O)CN1C(=O)[C@H](NC(=O)Nc2cccc(C(=O)O)c2)CN(C2CCCCC2)c2ccccc21 [nastorazepide] | -1.25 | -0.99 | 0.77 | 0.71 | -1.1%
8 | CCN1/C(=C/C(C)=O)Sc2ccc(OC)cc21 | 1.8 | 1.75 | -2.1 | 0.11 | 0.79%
9 | CC(NCCC(c1ccccc1)c1ccccc1)c1ccccc1 (stereo not given) [fendiline] | 0.75 | 2.18 | -0.68 | -4.72 | 11.9%
10 | O=C1COc2nccc(-c3ccccc3F)c2CN1Cc1cc(C(F)(F)F)cc(C(F)(F)F)c1 | -0.76 | -1.69 | -0.49 | -2.79 | -1.55%
11 | CC(C)(C)c1ccc(/C=C/C(=O)Nc2ccc3c(c2)OCCO3)cc1 | -2.25 | 0.94 | 1.24 | -0.32 | -0.3%
12 | CC(N)Cc1ccc(O)cc1 (stereo not given) [hydroxyamphetamine] | 1.55 | -1.8 | 2.28 | 0.63 | 1.86%
13 | Brc1c(Br)c(Br)c2[nH]nnc2c1Br [4,5,6,7-tetrabromobenzotriazole] | 1.42 | 3.75 | -0.07 | 1.63 | 3.61%
14 | Cc1cc2cc3c(C)cc(=O)oc3c(C)c2o1 [trioxsalen] | 1.96 | 2.74 | 0.65 | 3.62 | -0.06%
15 | O=C(Nc1ccc(Oc2ccc(Cl)cn2)c(Cl)c1)c1ccccn1 | 0.81 | -0.54 | 1.75 | -3.64 | 0.26%
16 | COc1cc(C[C@H]2C(=O)OC[C@@H]2Cc2ccc(OC)c(OC)c2)ccc1O [arctigenin] | -2.79 | 0.36 | -2.78 | 0.01 | 2.1%
17 | CN1CCc2nc(C(=O)N[C@@H]3C[C@@H](C(=O)N(C)C)CC[C@@H]3NC(=O)C(=O)Nc3ccc(Cl)cn3)sc2C1 [edoxaban] | -1.16 | -1.57 | -1.51 | -3.37 | -1.69%
18 | CC1=NN(c2ccccc2)C(=O)C1 [edaravone] | 1.36 | 0.66 | -0.76 | 0.1 | 3.57%
19 | CCCc1cc(C)[nH]c(=O)c1CNC(=O)c1cc(-c2ccc(N3CCN(C(C)C)CC3)nc2)cc2c1cnn2C(C)C | -1.83 | 1 | -2.55 | -0.64 | 42.3% (active)
20 | Nc1nc(NC2CC2)cc(-c2cccc(Cl)c2Cl)n1 | 0.66 | -1.17 | -1.96 | -0.45 | -1.5%
